Assay results as given in paper PMC12820563, “FoxP3 forms a head-to-head dimer in vivo and stabilizes its multimerization on adjacent microsatellites”.
Whole data set: some 16,000 sequences, median “rpm ratio (pull-down/input)” near 0.5, cut for the highest 2% near 5.5. What follows is part of a selection rich in the highest values, with near analogues and random picks from the rest.

Each sequence was assayed against T1, MBP-FoxP3dN (Mus musculus, UniProt Q99JB6 188-423) (assay: PD-seq (MBP pull-down with sequencing); 20 mM Tris-HCl pH 7.5, 100 mM NaCl, 1.5 mM MgCl2, 0.4 uM protein, 0.1 uM dsDNA library, 30 min, room temperature, amylose pull-down; high values mean tight binding). Conditions: protein: recombinant; tags: His6-MBP; chain copies: 2; dsDNA, one strand shown.
T1 sequence: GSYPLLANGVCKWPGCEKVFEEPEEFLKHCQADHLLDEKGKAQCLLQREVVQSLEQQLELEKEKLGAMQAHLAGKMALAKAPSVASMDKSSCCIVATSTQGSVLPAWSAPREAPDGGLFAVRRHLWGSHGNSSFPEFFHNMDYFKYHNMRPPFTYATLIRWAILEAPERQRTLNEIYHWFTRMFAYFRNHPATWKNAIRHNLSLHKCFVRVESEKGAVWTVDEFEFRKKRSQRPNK
Procedure, shortened: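 In Tris pH 7.5 buffer with NaCl and MgCl2, 0.4 µM His6-MBP-tagged mouse FoxP3 or FoxP1 fragment lacking the N-terminus, from E. coli, met 0.1 µM Klenow-filled double-stranded degenerate DNA library for 30 min at room temperature. Three washes on amylose resin followed capture of the complexes, then proteinase K release of DNA, PCR barcoding and Illumina sequencing. Binding is taken as pooled-replicate reads-per-million enrichment of pull-down relative to input.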

Sequence | binding signal
GATGATTGTTCTCCCAGCTGATGAATTAGTTTCTTCGAGTAAACAAATTTTCCTAATCTTTCTGTTCAAGCGCCATCTAC | 2.72 RPM ratio (pull-down/input)
GATGATTGTTCTCCCAGCTGATGAATTGGTTTGCTCGAGTAAACAAATTTTCCTAATCTTTCTGTTCAAGCGCCATCTAC | 4.24 RPM ratio (pull-down/input)
GATGATTGTTCTCCCAGCTGATGAATTATGCAGCTCGAGTAAACAAATTTTCCTAATCTTTCTGTTCAAGCGCCATCTAC | 3.11 RPM ratio (pull-down/input)
GATGATTGTTCTCCCAGCTGATGAATTACCGCATTCGAGTAAACAAATTTTCCTAATCTTTCTGTTCAAGCGCCATCTAC | 5.89 RPM ratio (pull-down/input)
GATGATTGTTCTCCCAGCTGATGAATTCAATTGCTCGAGTAAACAAATTTTCCTAATCTTTCTGTTCAAGCGCCATCTAC | 2.31 RPM ratio (pull-down/input)
GATGATTGTTCTCCCAGCTGATGAATTACTGAGCTCGAGTAAACAAATTTTCCTAATCTTTCTGTTCAAGCGCCATCTAC | 0.258 RPM ratio (pull-down/input)
GATGATTGTTCTCCCAGCTGATGAATTGCGTAATTCGAGTAAACAAATTTTCCTAATCTTTCTGTTCAAGCGCCATCTAC | 1.58 RPM ratio (pull-down/input)
GATGATTGTTCTCCCAGCTGATGAATTTTGGCCTTCGAGTAAACAAATTTTCCTAATCTTTCTGTTCAAGCGCCATCTAC | 2.06 RPM ratio (pull-down/input)
GATGATTGTTCTCCCAGCTGATGAATTACACAACTCGAGTAAACAAATTTTCCTAATCTTTCTGTTCAAGCGCCATCTAC | 0.854 RPM ratio (pull-down/input)
GATGATTGTTCTCCCAGCTGATGAATTCTTTGCCTCGAGTAAACAAATTTTCCTAATCTTTCTGTTCAAGCGCCATCTAC | 0.403 RPM ratio (pull-down/input)
GATGATTGTTCTCCCAGCTGATGAATTCCTCGACTCGAGTAAACAAATTTTCCTAATCTTTCTGTTCAAGCGCCATCTAC | 0.213 RPM ratio (pull-down/input)
GATGATTGTTCTCCCAGCTGATGAATTGGCGGTATCGAGTAAACAAATTTTCCTAATCTTTCTGTTCAAGCGCCATCTAC | 0.566 RPM ratio (pull-down/input)
GATGATTGTTCTCCCAGCTGATGAATTCTGTTGTTCGAGTAAACAAATTTTCCTAATCTTTCTGTTCAAGCGCCATCTAC | 7.51 RPM ratio (pull-down/input)
GATGATTGTTCTCCCAGCTGATGAATTTGTGCCTTCGAGTAAACAAATTTTCCTAATCTTTCTGTTCAAGCGCCATCTAC | 4.02 RPM ratio (pull-down/input)
GATGATTGTTCTCCCAGCTGATGAATTGTTCGCCTCGAGTAAACAAATTTTCCTAATCTTTCTGTTCAAGCGCCATCTAC | 0.653 RPM ratio (pull-down/input)
GATGATTGTTCTCCCAGCTGATGAATTCTTTCCCTCGAGTAAACAAATTTTCCTAATCTTTCTGTTCAAGCGCCATCTAC | 0.206 RPM ratio (pull-down/input)

Sequence | binding signal
GATGATTGTTCTCCCAGCTGATGAATTTCTTTGGTCGAGTAAACAAATTTTCCTAATCTTTCTGTTCAAGCGCCATCTAC | 1.03 RPM ratio (pull-down/input)
GATGATTGTTCTCCCAGCTGATGAATTCAGCAGCTCGAGTAAACAAATTTTCCTAATCTTTCTGTTCAAGCGCCATCTAC | 0.994 RPM ratio (pull-down/input)
GATGATTGTTCTCCCAGCTGATGAATTTATTTTCTCGAGTAAACAAATTTTCCTAATCTTTCTGTTCAAGCGCCATCTAC | 5.54 RPM ratio (pull-down/input)
GATGATTGTTCTCCCAGCTGATGAATTGACGTAGTCGAGTAAACAAATTTTCCTAATCTTTCTGTTCAAGCGCCATCTAC | 0.381 RPM ratio (pull-down/input)
GATGATTGTTCTCCCAGCTGATGAATTACGAGGTTCGAGTAAACAAATTTTCCTAATCTTTCTGTTCAAGCGCCATCTAC | 0.392 RPM ratio (pull-down/input)
GATGATTGTTCTCCCAGCTGATGAATTTTGCGTCTCGAGTAAACAAATTTTCCTAATCTTTCTGTTCAAGCGCCATCTAC | 5.4 RPM ratio (pull-down/input)
GATGATTGTTCTCCCAGCTGATGAATTGGTTGGTTCGAGTAAACAAATTTTCCTAATCTTTCTGTTCAAGCGCCATCTAC | 3.77 RPM ratio (pull-down/input)
GATGATTGTTCTCCCAGCTGATGAATTCCAGTGGTCGAGTAAACAAATTTTCCTAATCTTTCTGTTCAAGCGCCATCTAC | 0.415 RPM ratio (pull-down/input)
GATGATTGTTCTCCCAGCTGATGAATTTGTTTAGTCGAGTAAACAAATTTTCCTAATCTTTCTGTTCAAGCGCCATCTAC | 7.22 RPM ratio (pull-down/input)
GATGATTGTTCTCCCAGCTGATGAATTCTGTTTATCGAGTAAACAAATTTTCCTAATCTTTCTGTTCAAGCGCCATCTAC | 7.92 RPM ratio (pull-down/input)
GATGATTGTTCTCCCAGCTGATGAATTGGTGCTTTCGAGTAAACAAATTTTCCTAATCTTTCTGTTCAAGCGCCATCTAC | 1.06 RPM ratio (pull-down/input)
GATGATTGTTCTCCCAGCTGATGAATTTCACGGCTCGAGTAAACAAATTTTCCTAATCTTTCTGTTCAAGCGCCATCTAC | 0.24 RPM ratio (pull-down/input)
GATGATTGTTCTCCCAGCTGATGAATTTGGTGCCTCGAGTAAACAAATTTTCCTAATCTTTCTGTTCAAGCGCCATCTAC | 1.91 RPM ratio (pull-down/input)
GATGATTGTTCTCCCAGCTGATGAATTTAGCAGCTCGAGTAAACAAATTTTCCTAATCTTTCTGTTCAAGCGCCATCTAC | 1.72 RPM ratio (pull-down/input)
GATGATTGTTCTCCCAGCTGATGAATTATGTTCTTCGAGTAAACAAATTTTCCTAATCTTTCTGTTCAAGCGCCATCTAC | 1.3 RPM ratio (pull-down/input)
